Experimental data: PubChem BioAssay AID1159580 (chemical genetic matrix, 2015)
In all, about 5,500 compounds went through this assay and about 2,000 (36%) were called active. Inconclusive results (about 18%) are left out. No stated cut-off is given here; in the data, active means normalized growth mostly below about 0.91 (no sharp cut-off); inconclusive means no clear call, values can overlap the other calls; inactive means mostly above about 0.92. The list shows a part of the results.

Test: chemical genetic growth profiling, strain panel (AID 1159580);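 further: tested at 20 µM; growth read once vehicle control cultures reached saturation at 30 °C; 1 = growth at the plate median or of vehicle wells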
Settings: S. cerevisiae deletion strains, growth OD
[1] = locus YAL013W, strain DEP1, stronger effect = lower value
[2] = locus YDL101C, strain DUN1, stronger effect = lower value
[3] = locus YDR150W, strain NUM1, stronger effect = lower value
[4] = locus YGR078C, strain PAC10, stronger effect = lower value
[5] = locus YHR030C, strain SLT2, stronger effect = lower value
[6] = locus YJR075W, strain HOC1, stronger effect = lower value
[7] = locus YMR263W, strain SAP30, stronger effect = lower value
[8] = locus YMR307W, strain GAS1, stronger effect = lower value
[9] = locus YNL128W, strain TEP1, stronger effect = lower value
[10] = locus YNL153C, strain GIM3, stronger effect = lower value
[11] = locus YPL055C, strain LGE1, stronger effect = lower value
[12] = locus YPL241C, strain CIN2, stronger effect = lower value
[13] = locus YAL040C, strain CLN3, stronger effect = lower value
[14] = locus YER002W, strain NOP16, stronger effect = lower value
[15] = locus YNL175C, strain NOP13, stronger effect = lower value
[16] = locus YNL197C, strain WHI3, stronger effect = lower value
[17] = locus YNL224C, strain SQS1, stronger effect = lower value
[18] = locus YOR083W, strain WHI5 (second series), stronger effect = lower value
[19] = locus YCL061C, strain MRC1 (second series), stronger effect = lower value
[20] = locus YDR363W, strain ESC2, stronger effect = lower value
[21] = locus YGR229C, strain SMI1, stronger effect = lower value

Measured: normalized growth

O=C(c1c(F)cccc1F)N1CCN(C(=O)c2c(F)cccc2F)CC1
inactive: [1] 1.01 | locus YBR229C, strain ROT2, stronger effect = lower value 0.987 | [2] 1 | locus YDL134C, strain PPH21, stronger effect = lower value 0.973 | [3] 1.02 | locus YEL061C, strain CIN8, stronger effect = lower value 0.945 | [4] 1.02 | [5] 1.11 | locus YHR087W, strain rtc3, stronger effect = lower value 0.98 | locus YJL187C, strain SWE1, stronger effect = lower value 1 | locus YJR043C, strain POL32, stronger effect = lower value 1.02 | [6] 0.988 | locus YKL190W, strain CNB1, stronger effect = lower value 0.984 | locus YLR039C, strain RIC1, stronger effect = lower value 1.09 | locus YLR058C, strain SHM2 (second series), stronger effect = lower value 0.985 | locus YLR085C, strain ARP6, stronger effect = lower value 0.951 | locus YLR262C, strain YPT6, stronger effect = lower value 1.06 | locus YML094W, strain GIM5, stronger effect = lower value 0.996 | locus YMR219W, strain ESC1, stronger effect = lower value 1 | [7] 0.99 | [8] 0.964 | [9] 0.978 | [10] 1.02 | locus YNL298W, strain CLA4 (second series), stronger effect = lower value 0.962 | locus YNL322C, strain KRE1, stronger effect = lower value 0.99 | locus YNR030W, strain Alg12, stronger effect = lower value 0.976 | [11] 0.98 | [12] 1.01 | locus YPR135W, strain CTF4, stronger effect = lower value 1.01

O=C(c1csc(-c2ccc(Cl)cc2)c1)N1CCCCC1
active: [5] 0.588 | locus YLR113W, strain HOG1, stronger effect = lower value 0.711 | locus YPL256C, strain CLN2, stronger effect = lower value 0.766
inactive: locus YAR019C, strain CDC15, stronger effect = lower value 0.95 | locus YBL105C, strain PKC1, stronger effect = lower value 0.953 | locus YBR135W, strain CKS1, stronger effect = lower value 0.943 | locus YBR136W, strain MEC1, stronger effect = lower value 0.952 | locus YBR160W, strain CDC28, stronger effect = lower value 0.944 | locus YDL017W, strain CDC7, stronger effect = lower value 0.957 | locus YDL028C, strain MPS1, stronger effect = lower value 0.951 | [2] 0.946 | locus YDL108W, strain KIN28, stronger effect = lower value 0.953 | locus YDL132W, strain cdc53, stronger effect = lower value 0.941 | locus YDL214C, strain PRR2, stronger effect = lower value 0.849 | locus YDR052C, strain DBF4, stronger effect = lower value 0.952 | locus YDR054C, strain cdc34, stronger effect = lower value 0.935 | locus YDR226W, strain ADK1, stronger effect = lower value 0.948 | locus YDR477W, strain SNF1, stronger effect = lower value 0.851 | locus YER123W, strain YCK3, stronger effect = lower value 0.83 | locus YER133W, strain GLC7, stronger effect = lower value 0.857 | locus YFL009W, strain cdc4, stronger effect = lower value 0.942 | locus YFL029C, strain CAK1, stronger effect = lower value 0.944 | locus YFR003C, strain YPI1, stronger effect = lower value 0.96 | locus YFR019W, strain FAB1, stronger effect = lower value 0.882 | locus YFR028C, strain CDC14, stronger effect = lower value 0.948 | locus YGR040W, strain KSS1, stronger effect = lower value 0.844 | locus YGR052W, strain FMP48, stronger effect = lower value 0.918 | locus YGR092W, strain DBF2, stronger effect = lower value 0.834 | locus YHR079C, strain IRE1, stronger effect = lower value 0.785 | locus YHR082C, strain KSP1, stronger effect = lower value 0.831 | locus YHR205W, strain SCH9, stronger effect = lower value 0.801 | locus YIL147C, strain SLN1, stronger effect = lower value 0.948 | locus YJL095W, strain BCK1, stronger effect = lower value 0.714 | locus YJL128C, strain PBS2, stronger effect = lower value 0.878 | locus YJL157C, strain FAR1, stronger effect = lower value 0.838 | locus YJR016C, strain ILV3, stronger effect = lower value 0.954 | locus YJR066W, strain TOR1 (second series), stronger effect = lower value 0.764 | locus YJR066W, strain TOR1, stronger effect = lower value 0.759 | locus YKL048C, strain ELM1, stronger effect = lower value 0.904 | locus YKL067W, strain YNK1, stronger effect = lower value 0.857 | locus YKL101W, strain HSL1, stronger effect = lower value 0.884 | locus YKL193C, strain SDS22, stronger effect = lower value 0.951 | locus YKL203C, strain TOR2, stronger effect = lower value 0.868 | locus YLR133W, strain CKI1, stronger effect = lower value 0.862 | locus YLR403W, strain SFP1, stronger effect = lower value 0.79 | locus YML070W, strain DAK1, stronger effect = lower value 0.847 | locus YMR001C, strain CDC5, stronger effect = lower value 0.94 | locus YMR205C, strain PFK2 (second series), stronger effect = lower value 0.866 | locus YMR277W, strain FCP1, stronger effect = lower value 0.944 | locus YNL006W, strain LST8, stronger effect = lower value 0.953 | locus YNL020C, strain ARK1, stronger effect = lower value 0.84 | locus YNL161W, strain CBK1, stronger effect = lower value 0.953 | locus YNL183C, strain NPR1, stronger effect = lower value 0.801 | locus YNL207W, strain RIO2, stronger effect = lower value 0.928 | locus YNL222W, strain SSU72, stronger effect = lower value 0.958 | locus YNL307C, strain MCK1 (second series), stronger effect = lower value 0.845 | locus YOL078W, strain AVO1, stronger effect = lower value 0.948 | locus YOL136C, strain PFK27, stronger effect = lower value 0.823 | locus YOR061W, strain CKA2, stronger effect = lower value 0.803 | locus YOR119C, strain RIO1, stronger effect = lower value 0.903 | locus YOR231W, strain MKK1, stronger effect = lower value 0.797 | locus YOR329C, strain SCD5, stronger effect = lower value 0.954 | locus YPL031C, strain PHO85, stronger effect = lower value 0.815 | locus YPL153C, strain RAD53, stronger effect = lower value 0.831 | locus YPL204W, strain HRR25, stronger effect = lower value 0.812 | locus YPL209C, strain IPL1, stronger effect = lower value 0.956 | locus YPR025C, strain CCL1, stronger effect = lower value 0.944 | locus YPR106W, strain ISR1, stronger effect = lower value 0.95 | locus YPR111W, strain DBF20, stronger effect = lower value 0.935 | strain NNK1, stronger effect = lower value 0.93 | strain TSCII, stronger effect = lower value 0.942

NC(CCCCCP(=O)(O)O)C(=O)O (stereo unspecified)
inactive: [13] 0.977 | [3] 0.989 | [14] 0.973 | [15] 1 | [16] 0.992 | [17] 1.01 | [18] 0.983 | [11] 0.999 | [12] 0.98

CCCCCCCCCCCCCCCCCCNC(=O)OCC(COP(=O)([O-])OCC[n+]1ccsc1)OC (stereo unspecified)
inactive: [1] 0.983 | [13] 1 | [19] 1 | [20] 1.03 | [14] 1.01 | [21] 0.936 | [7] 1 | [8] 0.968 | [15] 1.03 | [16] 1.06 | [17] 1.03 | [18] 1.01 | [11] 1.04 | [12] 1.01

CCCCCCCCCCCCCCCCCC(=O)NCC(COP(=O)([O-])OCC[N+](C)(C)C)OCC (stereo unspecified)
active: [13] 0.0918 | [19] 0.0501 | [3] 0.0538 | [20] 0.0807 | [14] 0.0757 | [21] 0.0622 | [6] 0.0689 | [7] 0.0519 | [8] 0.0635 | [9] 0.0936 | [10] 0.0918 | [15] 0.0883 | [16] 0.0927 | [17] 0.0836 | [18] 0.116 | [12] 0.0483

CCCCCCCCCCCCCCCC(=O)NCC(COP(=O)([O-])OCC[N+](C)(C)C)OCC (stereo unspecified)
active: [13] 0.322 | [19] 0.155 | [3] 0.0974 | [20] 0.165 | [14] 0.0938 | [7] 0.619 | [15] 0.0862 | [16] 0.373 | [17] 0.151 | [18] 0.223 | [11] 0.109
inactive: [4] 0.971
